“And” between values parts separate entries of the source, which are not always exact repeats. Identical values can stand only once. Inconclusive results are not listed. A call without a number means that no potency is given here. The source made the active and inactive calls. Calls follow the shape of the dose curve; as a rule, active = well fitted cell-killing curve with a large enough effect; inconclusive = small, poorly fitted or top-dose-only effect, or effect the other way; inactive = flat fitted curve, though single readings scatter.
Assays:
Assay in all cases: Primary qHTS to identify gynecologic anti-cancer compounds using libraries of approved drugs and bioactive compounds (AID 1345084); also: nearly all actives have a fitted effect of over 55% in size
[1] = tested on: CAOV3; conditions: Gynecologic cancer cell panel viability, ATPlite luminescence, 48 h; series mostly up to 57.5 µM
In short: (§1)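 Measured: luminescence after ATPlite addition (15 min, RT). Exposure: 48 h, 37 C, 5% CO2.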

[2] = tested on: CASKI; conditions: Gynecologic cancer cell panel viability, ATPlite luminescence, 48 h; series mostly up to 57.5 µM
In short: as §1

[3] = tested on: Es-2; conditions: Gynecologic cancer cell panel viability, ATPlite luminescence, 48 h; series mostly up to 57.5 µM
In short: as §1

[4] = tested on: HeLa; conditions: Gynecologic cancer cell panel viability, ATPlite luminescence, 48 h; series mostly up to 57.5 µM
In short: as §1

[5] = tested on: Hek293T; conditions: Gynecologic cancer cell panel viability, ATPlite luminescence, 48 h, control line for the selectivity index; series mostly up to 57.5 µM
In short: as §1

[6] = tested on: JEG-3; conditions: Gynecologic cancer cell panel viability, ATPlite luminescence, 48 h; series mostly up to 57.5 µM
In short: as §1

[7] = tested on: OV90; conditions: Gynecologic cancer cell panel viability, ATPlite luminescence, 48 h; series mostly up to 57.5 µM
In short: as §1

[8] = tested on: PA-1; conditions: Gynecologic cancer cell panel viability, ATPlite luminescence, 48 h; series mostly up to 57.5 µM
In short: as §1

[9] = tested on: SKOV3; conditions: Gynecologic cancer cell panel viability, ATPlite luminescence, 48 h; series mostly up to 57.5 µM
In short: as §1

[10] = tested on: Tov-21-G; conditions: Gynecologic cancer cell panel viability, ATPlite luminescence, 48 h; series mostly up to 57.5 µM
In short: as §1
Potency is read from the fitted curve at half-maximal effect.

Cc1cc(SCc2sc(-c3ccc(C(F)(F)F)cc3)nc2C)ccc1OCC(=O)O
Potency [1]: inactive
Potency [2]: inactive
Potency [3]: inactive
Potency [4]: inactive
Potency [5]: inactive
Potency [6]: inactive
Potency [7]: inactive
Potency [8]: inactive
Potency [9]: inactive
Potency [10]: inactive

CCn1cc(C(=O)O)c(=O)c2cc(F)c(N3CCNC(C)C3)c(F)c21 (stereo unspecified)
Potency [1]: inactive
Potency [2]: inactive
Potency [3]: inactive
Potency [4]: inactive
Potency [5]: inactive
Potency [6]: inactive
Potency [7]: inactive
Potency [8]: inactive
Potency [9]: inactive
Potency [10]: inactive

Clc1cccc(Cl)c1NC1=NCCN1
Potency [1]: inactive
Potency [2]: inactive
Potency [3]: inactive
Potency [4]: inactive
Potency [5]: inactive
Potency [6]: inactive
Potency [7]: inactive
Potency [8]: inactive
Potency [9]: inactive
Potency [10]: inactive

NCCc1ccc(O)c(O)c1
Potency [1]: inactive
Potency [2]: inactive
Potency [3]: inactive
Potency [4]: inactive
Potency [5]: inactive
Potency [6]: inactive
Potency [7]: inactive
Potency [8]: inactive
Potency [10]: inactive

O=c1n(CCCN2CCN(c3cccc(Cl)c3)CC2)nc2ccccn12
Potency [1]: inactive
Potency [2]: inactive
Potency [3]: inactive
Potency [4]: inactive
Potency [5]: inactive
Potency [6]: inactive
Potency [7]: inactive
Potency [8]: inactive
Potency [9]: inactive
Potency [10]: inactive

CCN(CC)CCCC(C)Nc1ccnc2cc(Cl)ccc12 (stereo unspecified)
activity change, negative = cytotoxicity [1]: -18.6% [at 11.6 µM] (inactive)
activity change, negative = cytotoxicity [2]: -9.21% [at 11.6 µM] (inactive)
Potency [3]: inactive
Potency [4]: inactive
Potency [5]: inactive
Potency [6]: inactive
Potency [7]: 5.62 µM (active)
Potency [8]: inactive
Potency [9]: inactive
Potency [10]: inactive

CCCc1nn(C)c2c(=O)[nH]c(-c3cc(S(=O)(=O)N4CCN(C)CC4)ccc3OCC)nc12
Potency [1]: inactive
Potency [2]: inactive
Potency [3]: inactive
Potency [4]: inactive
Potency [5]: inactive
Potency [6]: inactive
Potency [7]: inactive
Potency [8]: inactive
Potency [9]: inactive
Potency [10]: inactive

NC(N)=NC(=O)c1nc(Cl)c(N)nc1N
Potency [1]: inactive
Potency [2]: inactive
Potency [3]: inactive
Potency [4]: inactive
Potency [5]: inactive
Potency [6]: inactive
Potency [7]: inactive
Potency [8]: inactive
Potency [9]: inactive
Potency [10]: inactive

CCOc1cc(C(=O)Nc2ccc(Cl)c(-c3nc4ccccc4[nH]3)c2)cc(OCC)c1OCC
Potency [1]: inactive
Potency [2]: inactive
Potency [3]: inactive
Potency [4]: inactive
Potency [5]: inactive
Potency [6]: inactive
Potency [7]: inactive
Potency [8]: inactive
Potency [10]: inactive

CC(=O)Oc1ccccc1C(=O)O
Potency [1]: inactive
Potency [2]: inactive
Potency [3]: inactive
Potency [4]: inactive
Potency [5]: inactive
Potency [6]: inactive
Potency [7]: inactive
Potency [8]: inactive
Potency [9]: inactive
Potency [10]: inactive

CC(C)NCC(O)COc1ccc(COCCOC(C)C)cc1 (stereo unspecified)
Potency [1]: inactive
Potency [2]: inactive
Potency [3]: inactive
Potency [4]: inactive
Potency [5]: inactive
Potency [6]: inactive
Potency [7]: inactive
Potency [8]: inactive
Potency [9]: inactive
Potency [10]: inactive

CC(C[N+](C)(C)C)OC(N)=O (stereo unspecified)
Potency [1]: inactive
Potency [2]: inactive
Potency [3]: inactive
Potency [4]: inactive
Potency [5]: inactive
Potency [6]: inactive
Potency [7]: inactive
Potency [8]: inactive
Potency [9]: inactive
Potency [10]: inactive

COc1cc2c(cc1OC)CN(CCc1ccc(NC(=O)c3cccc4c(=O)c5cccc(OC)c5[nH]c34)cc1)CC2
Potency [1]: inactive
Potency [2]: inactive
Potency [3]: inactive
Potency [4]: inactive
Potency [5]: inactive
Potency [6]: inactive
Potency [7]: inactive
Potency [8]: inactive
Potency [9]: inactive
Potency [10]: inactive

Cn1cc(-c2ccc3nnc(C(F)(F)c4ccc5ncccc5c4)n3n2)cn1
Potency [1]: inactive
Potency [2]: inactive
Potency [3]: inactive
Potency [4]: inactive
Potency [5]: inactive
Potency [6]: inactive
Potency [7]: inactive
Potency [8]: inactive
Potency [10]: inactive

Cc1oncc1C(=O)Nc1ccc(C(F)(F)F)cc1
Potency [1]: 12.6 µM (active)
Potency [2]: 31.6 µM (active)
Potency [3]: 28.2 µM (active)
Potency [4]: 25.1 µM (active)
Potency [5]: 14.1 µM (active)
Potency [6]: 25.1 µM (active)
Potency [7]: 17.8 µM (active)
Potency [8]: 11.2 µM (active)
Potency [9]: 25.1 µM (active)
Potency [10]: 25.1 µM (active)

OC(CCN1CCCCC1)(c1ccccc1)C1CC2C=CC1C2 (stereo unspecified)
Potency [1]: inactive
Potency [2]: inactive
Potency [3]: inactive
Potency [4]: inactive
Potency [5]: inactive
Potency [6]: inactive
Potency [7]: inactive
Potency [8]: inactive
Potency [9]: inactive
Potency [10]: inactive

N[C@@H]1CONC1=O
Potency [1]: inactive
Potency [2]: inactive
Potency [3]: inactive
Potency [4]: inactive
Potency [5]: inactive
Potency [6]: inactive
Potency [7]: inactive
Potency [8]: inactive
Potency [9]: inactive
Potency [10]: inactive

Cc1cnc(NC(=O)C2=C(O)c3ccccc3S(=O)(=O)N2C)s1
Potency [1]: inactive
Potency [2]: inactive
Potency [3]: inactive
Potency [4]: inactive
Potency [5]: inactive
Potency [6]: inactive
Potency [7]: inactive
Potency [8]: inactive
Potency [9]: inactive
Potency [10]: inactive

CN(C)c1ccc(C2Nc3ccc4ccccc4c3C3=C2C(=O)CC(C)(C)C3)cc1Br (stereo unspecified)
Potency [1]: inactive
Potency [2]: inactive
Potency [3]: inactive
Potency [4]: inactive
Potency [5]: inactive
Potency [6]: inactive
Potency [7]: inactive
Potency [8]: inactive
Potency [9]: inactive

Cn1cnc([N+](=O)[O-])c1Sc1ncnc2nc[nH]c12
Potency [1]: inactive
Potency [2]: 1.26 µM (active) and 3.55 µM (active)
Potency [3]: 3.16 µM (active) and 10 µM (active)
Potency [4]: 1.41 µM (active)
Potency [5]: 15.8 µM (active) and 28.2 µM (active)
Potency [6]: 3.16 µM (active)
Potency [7]: 3.98 µM (active) and 7.08 µM (active)
Potency [8]: 1.12 µM (active) and 7.08 µM (active)
Potency [9]: inactive
Potency [10]: 1.12 µM (active) and 3.16 µM (active)

Source: PubChem BioAssay (NCATS)
